Screening results from PubChem.
A selection: hits, their analogues and other compounds. The true share with any hit is near 6.9%.
Giardia killer: kills Giardia lamblia. AID 540267. activity change, % at 7.66 µM, hits read low. 340,000 tested, 0.15% active. Giardia lamblia trophozoite viability; in the data active = activity change below about -80%; inconclusive = between about -30% and that limit;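 also: parasites exposed to compound for two days anaerobically before the ATP read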
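Viability, read as ATP luminescence: trophozoites at 100 cells/well, compound added, 48 hrs anaerobic at 37 deg C, then 15-30 min room-temperature development before reading.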
KB-3-1 tox: KB-3-1 parental cell cytotoxicity | AID 1347075 | KB-3-1 viability, CellTiter-Glo ATP luminescence, 72 h | Potency, µM (highest dose often 46.1 µM), hits mostly cytotoxic | 400,000 tested, 1.4% active; also: nearly all actives have a fitted effect of over 60% in size
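Parental KB-3-1 adenocarcinoma cells in phenol-red-free DMEM with 10% FBS were pin-treated with compounds at several concentrations, incubated 72 h at 37 °C, and viability read by CellTiter-Glo luminescence; concentration-effect curves were fitted after normalization.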
ASM inhibitor: inhibitors of human secretory acid sphingomyelinase; P17405; placental ASM, HMU-PC fluorogenic substrate, 60 min; Potency, µM (titrated, usually from 57.5 µM), actives largely listed as inhibitors; 340,000 tested, 0.006% active
Target sequence (P17405 47-631 limits assumed): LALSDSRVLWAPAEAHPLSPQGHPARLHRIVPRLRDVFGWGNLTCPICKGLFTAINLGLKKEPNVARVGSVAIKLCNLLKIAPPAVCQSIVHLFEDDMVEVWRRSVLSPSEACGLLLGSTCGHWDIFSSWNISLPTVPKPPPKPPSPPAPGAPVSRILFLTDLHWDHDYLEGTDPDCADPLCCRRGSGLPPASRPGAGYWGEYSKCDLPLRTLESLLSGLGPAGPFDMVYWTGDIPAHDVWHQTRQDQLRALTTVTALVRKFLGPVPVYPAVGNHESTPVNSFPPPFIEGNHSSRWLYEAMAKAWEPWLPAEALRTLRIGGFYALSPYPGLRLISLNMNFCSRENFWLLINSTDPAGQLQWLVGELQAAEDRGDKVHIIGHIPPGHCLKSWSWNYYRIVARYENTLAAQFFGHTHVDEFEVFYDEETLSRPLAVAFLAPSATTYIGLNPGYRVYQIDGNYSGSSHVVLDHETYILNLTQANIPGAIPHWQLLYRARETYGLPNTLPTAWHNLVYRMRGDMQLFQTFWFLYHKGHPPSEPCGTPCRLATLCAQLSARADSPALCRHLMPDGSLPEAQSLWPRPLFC
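HMU-PC0 cleavage (9 uM final) by human placental ASM, 60 min at 37 °C following 10 min compound exposure at RT; stopped at pH 10, fluorescence Ex 386/Em 447 nm.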
KB-V1 cytotox: KB-V1 MDR subline cytotoxicity | Potency, µM (series often up to 46.1 µM), hits mostly cytotoxic | KB-V1 MDR cells viability, CellTiter-Glo, 72 h | 400,000 tested, 3.4% active | AID 1347076; also: nearly all actives have a fitted effect of over 60% in size
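Cells of the MDR subline KB-V1 are plated, dosed with compound at multiple concentrations, and incubated 72 h at 37 degrees C; CellTiter-Glo is then added and luminescence read after 10 min.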
SW480 rereplic: inducers of DNA re-replication in SW480 colon cancer cells; SW480 DNA re-replication, Hoechst DNA content imaging, 48 h; Potency, µM (top dose mostly 46.1 µM), actives largely listed as activators; 340,000 tested, 1.8% active; also: nearly all actives have a fitted effect of over 55% in size
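First, 250 cells per well were seeded. Next, compound or vehicle (23 nL) was pinned in, plates sat 48 hr at 37 C. Finally Hoechst was added for 40 min before fluorescence scanning.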
MCF10A rereplic: DNA re-replication induction in MCF 10a cells. MCF 10A DNA re-replication, Hoechst nuclear intensity, 48 h. Potency, µM (highest dose often 46.1 µM), hits mostly activators. 350,000 tested, 2.9% active. AID 624296; also: nearly all actives have a fitted effect of over 50% in size
Each line names hits and unclear results; the compound was inactive in the other large screens. Unless noted, calls follow the shape of the dose curve; as a rule, active = well fitted curve in the direction sought with a large enough effect; inconclusive = small, poorly fitted or top-dose-only effect, or another doubt; inactive = no such curve, though single readings can be large; an effect the other way counts as inactive or inconclusive.

COc1ccc(/C=C2\SC(=O)N(CC(=O)Nc3ccc(F)cc3)C2=O)cc1O	MCF10A rereplic 26µM
CCc1cccc(CC)c1NC(=S)NCCc1c(C)[nH]c2ccc(C)cc12	KB-3-1 tox 6.5µM, KB-V1 cytotox 5.8µM, SW480 rereplic 15µM, MCF10A rereplic inconclusive
COc1ccc(/C=N/n2c(SC)nnc2-c2ccccc2)cc1C	KB-3-1 tox inconclusive, KB-V1 cytotox 18µM, SW480 rereplic 7.3µM, MCF10A rereplic 18µM
O=c1cc(CCl)[nH]c2nc3ccccc3n12	SW480 rereplic 18µM, MCF10A rereplic inconclusive
CCOc1ccc(NC(=O)CN2CCCN(Cc3cc(C)ccc3C)S2(=O)=O)cc1	none (no result: Giardia killer, ASM inhibitor, SW480 rereplic, MCF10A rereplic)
COc1cccc(/C=C(/C(=O)OCC(=O)NC2CCCC(C)C2C)c2ccccc2)c1 (configuration not stated)	MCF10A rereplic 18µM
O=C1NC(c2ccccn2)Nc2sc3c(c21)CCC3 (configuration not stated)	MCF10A rereplic 16µM
CCCCC1=NN(C(=O)c2cocc2C)C(O)(C(F)(F)F)C1 (configuration not stated)	SW480 rereplic 7.3µM, MCF10A rereplic inconclusive
CC(=O)c1ccc(NC(=O)c2nc(-c3ccccc3)n(-c3ccc(Cl)cc3)n2)cc1	none (no result: Giardia killer, ASM inhibitor, SW480 rereplic, MCF10A rereplic)
O=C(Nc1ccc(-c2nc3ccccc3[nH]2)cc1)c1ccccc1NS(=O)(=O)c1ccc(F)cc1	SW480 rereplic inconclusive, MCF10A rereplic 18.4µM
COc1ccc(/C=C/C(=O)c2cc(F)ccc2OC(=O)c2ccccc2)cc1OC	KB-3-1 tox inconclusive, KB-V1 cytotox inconclusive, SW480 rereplic 1.3µM, MCF10A rereplic inconclusive
CCCC1=NN2C(=N)/C(=C\c3cc(C)n(-c4cc(C)cc(C)c4)c3C)C(=O)N=C2S1	KB-V1 cytotox inconclusive, MCF10A rereplic 21µM
Cc1cc(C(=O)NCc2ccccc2)c2c(C)nn(-c3cccc(Cl)c3C)c2n1	none (no result: Giardia killer, ASM inhibitor, SW480 rereplic, MCF10A rereplic)
Cc1[nH]n(-c2ccccc2)c(=O)c1/C=N/O	SW480 rereplic inconclusive, MCF10A rereplic inconclusive
O=C(CCc1nc2ccccc2[nH]1)Nc1ccc2c(c1)OCCO2	none
COc1cccc(NC(=O)CN(C)C(=O)/C=C/c2cn(Cc3ccccc3)nc2-c2cccnc2)c1	SW480 rereplic 14.6µM, MCF10A rereplic inconclusive
CSCCC(NC(N)=O)C(=O)Nc1ccc2ccccc2c1 (configuration not stated)	none
CCc1ccccc1NC(=O)c1ccc2c(c1)nnn2C1CCCC1	none (no result: Giardia killer, ASM inhibitor, SW480 rereplic, MCF10A rereplic)
O=C(Cc1ccc(OCc2ccccn2)cc1)NO	none (no result: Giardia killer, ASM inhibitor, SW480 rereplic, MCF10A rereplic)
COc1ccc(-c2noc(CCCCC(=O)N3CCN(c4cc(C)ccc4C)CC3)n2)cc1	KB-3-1 tox inconclusive, KB-V1 cytotox inconclusive
CCC[C@H]1NC(=O)[C@H](C)N(C)C(=O)C(C)(C)C(=O)C(C)NC(=O)[C@H](Cc2ccc(OC)cc2)N(C)C(=O)[C@H](C(C)C)N(C)C(=O)CNC(=O)[C@H](CC(C)C)N(C)C(=O)CNC(=O)[C@H]([C@@H](C)CC)OC(=O)[C@H]1C (some centres not stated)	Giardia killer inconclusive, SW480 rereplic inconclusive, MCF10A rereplic 1.5µM
CCN(CC)S(=O)(=O)c1ccc2c(c1)N(CC(=O)Nc1c(C)cc(C)cc1C)C(=O)C1CCCN21 (configuration not stated)	none (no result: Giardia killer, ASM inhibitor, SW480 rereplic, MCF10A rereplic)
c1ccc(C2=NNC(=NCc3ccc4c(c3)OCO4)SC2)cc1	KB-V1 cytotox 23.1µM
CCOC(=O)C1=CCN(S(=O)(=O)c2ccccc2Br)C1c1ccc(C)cc1 (configuration not stated)	none (no result: Giardia killer, ASM inhibitor, SW480 rereplic, MCF10A rereplic)
C(=C\c1ccccc1)/CN1CCN(C(c2cc3ccccc3o2)c2nnnn2Cc2ccccc2)CC1 (configuration not stated)	KB-V1 cytotox 16.4µM (no result: Giardia killer, ASM inhibitor, SW480 rereplic, MCF10A rereplic)
Cn1c(=O)c2c(nc(NCC3CCCC(CN)C3)n2Cc2ccc(Cl)cc2Cl)n(C)c1=O (configuration not stated)	KB-3-1 tox inconclusive, KB-V1 cytotox inconclusive, SW480 rereplic 4.11µM, MCF10A rereplic inconclusive
Cc1cccc(OCC(=O)N(Cc2cccs2)c2ccc(Cl)cc2)c1C	KB-V1 cytotox inconclusive (no result: Giardia killer, ASM inhibitor, SW480 rereplic, MCF10A rereplic)
COc1ccc(OC)c(NC(=O)Cn2nc3c(cc2=O)CCCC3)c1	none (no result: Giardia killer, ASM inhibitor, SW480 rereplic, MCF10A rereplic)
N/C(=N\OC(=O)COc1ccc(Cl)cc1Cl)c1cccnc1	KB-V1 cytotox inconclusive, SW480 rereplic 13µM
Cc1ccc2cccc(Oc3ccc([N+](=O)[O-])cc3[N+](=O)[O-])c2n1	KB-V1 cytotox inconclusive
Brc1ccc2[nH]c3c(c2c1)CCC3	KB-3-1 tox inconclusive
O=C(CSc1nc2ccccc2c(=O)n1Cc1ccccc1)Nc1ccc(Br)cc1C(=O)O	MCF10A rereplic 23µM
Cc1ccc(CSCc2nc3ccccc3[nH]2)cc1	SW480 rereplic inconclusive, MCF10A rereplic 16µM
Cc1c2ccncc2cc2c1[nH]c1ccccc12	KB-3-1 tox inconclusive, KB-V1 cytotox inconclusive, SW480 rereplic 23µM, MCF10A rereplic 16µM
Cc1ccc(-n2c(=O)c3cccnc3n2CC(=O)Nc2ccc(Br)cc2)cc1C	none (no result: Giardia killer, ASM inhibitor, SW480 rereplic, MCF10A rereplic)
CCC(=O)N1CCN(c2ccc(Cl)cc2NC(=S)NC(=O)c2ccco2)CC1	KB-V1 cytotox inconclusive
O=C(NCc1ccc2c(c1)OCO2)C1CC(c2cccc(Br)c2)=NO1 (configuration not stated)	MCF10A rereplic 12µM
Cc1sc2ncnc(NC3CCN(Cc4ccccc4)CC3)c2c1C	KB-3-1 tox inconclusive, KB-V1 cytotox 1.6µM
Cc1cccc(OCc2ccc(C(=O)N3CCOCC3)o2)c1	none
O=C1CC2C(CCC23OCCO3)c2ccc3ccccc3c21 (configuration not stated)	Giardia killer inconclusive
CCCN(Cc1cccs1)C(=O)Nc1ccccc1C	none (no result: Giardia killer, ASM inhibitor, SW480 rereplic, MCF10A rereplic)
O=C(c1ccc(Oc2ccc([N+](=O)[O-])cc2)cc1)N1CCCCCC1	KB-3-1 tox inconclusive
O=C(Nc1c(Cl)cc(Cl)cc1C(=O)NCCN1CCOCC1)c1ccc(Cl)cc1Cl	KB-V1 cytotox inconclusive
COCCNC(=O)C1CC(c2cccc(OC)c2)=NO1 (configuration not stated)	none
O=C(OCC(=O)N1CCN(C(=O)c2ccco2)CC1)c1cc(-c2ccccc2)nc2ccccc12	MCF10A rereplic inconclusive
CSC1=NC(=O)/C(=C\c2cccc3ccccc23)S1	KB-V1 cytotox inconclusive, MCF10A rereplic 14.6µM
Cc1ccc(NC(=O)c2ccc(S(=O)(=O)N3CCCCCC3)cc2)nc1	KB-V1 cytotox inconclusive
CC(C)=CCc1c2c(c3occ(-c4ccc(O)c(O)c4)c(=O)c3c1O)C=CC(C)(C)O2	KB-3-1 tox inconclusive, ASM inhibitor inconclusive, MCF10A rereplic 9.2µM
CCOc1ccccc1NC(=O)c1oc2ccccc2c1NC(=O)C1CCCO1 (configuration not stated)	KB-V1 cytotox 21µM
O=C(Nc1cccc2ncccc12)c1ccc([N+](=O)[O-])o1	Giardia killer -80, KB-V1 cytotox inconclusive, SW480 rereplic 1.5µM, MCF10A rereplic 4.6µM
